Outcome and AC50 data for 2 molecules are collected here from PubChem BioAssay (EPA / NIEHS).

Read-out in experiment [1]: C-C motif chemokine 2 (Homo sapiens) (UniProt P13500)
In words: BSK_KF3CT_MCP1: BioMAP Diversity Plus: KF3CT Assay for Monocyte Chemoattractant Protein 1 (MCP1/CCL2) Biomarker Activity (AID 2283073). Conditions: primary human keratinocytes with fibroblasts; actives raise or lower the signal. In a few lines: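 Biomarker MCP-1 is measured by ELISA in primary human keratinocytes co-cultured with foreskin fibroblasts, 24 h after chemical treatment; DMSO serves as the negative control and activity baseline.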

Read-out in experiment [2]: Matrix Metallopeptidase 9 (MMP9), MMP9 (gene 4318)
The experiment can be described thus: BSK_KF3CT_MMP9: BioMAP Diversity Plus: KF3CT Assay for Matrix Metallopeptidase 9 (MMP9) Biomarker Activity (AID 2283074).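 As to AC50: MMP9 protein level quantified by ELISA in the co-culture.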 The conditions noted are these: primary human keratinocytes with fibroblasts; actives raise or lower the signal. The essentials:
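Human keratinocyte and foreskin fibroblast co-culture exposed to chemicals for 24 h; MMP9 biomarker measured by ELISA, bidirectional fitting relative to DMSO; cytotoxicity tracked by SRB total protein staining in parallel cultures.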

Read-out in experiment [3]: urokinase plasminogen activator (uPA), PLAU (gene 5328)
In words: BSK_KF3CT_uPA: BioMAP Diversity Plus: KF3CT Assay for urokinase plasminogen activator (uPA) Biomarker Activity (AID 2283075). Conditions: primary human keratinocytes with fibroblasts; actives raise or lower the signal. In a few lines:
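Primary human keratinocyte/foreskin fibroblast co-culture exposed to chemical; uPA measured by ELISA at 24 h. Bidirectional fit versus DMSO, with parallel SRB total-protein staining for cytotoxicity.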

Read-out in experiment [4]: CD40, CD40 (gene 958)
In words: BSK_LPS_CD40: BioMAP Diversity Plus: LPS Assay for CD40 Biomarker Activity (AID 2283076). The conditions noted are these: primary human HUVEC with PBMC; actives raise or lower the signal. The essentials:
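Using a multiplexed primary human co-culture (umbilical vein endothelium plus PBMC), CD40 was read by ELISA 24 h after dosing, with cytotoxicity tracked by sulforhodamine B staining of parallel cultures and activity fitted bidirectionally versus DMSO.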

Read-out in experiment [5]: E-selectin (Homo sapiens) (UniProt P16581)
The experiment can be described thus: BSK_LPS_Eselectin: BioMAP Diversity Plus: LPS Assay for Eselectin Biomarker Activity (AID 2283077). The conditions noted are these: primary human HUVEC with PBMC; actives raise or lower the signal. The essentials:
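Dose chemical onto LPS-driven HUVEC/PBMC co-culture; after 24 h, run ELISA for E-selectin; fit up- and down-going responses relative to DMSO control.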

Read-out in experiment [6]: Interleukin-8 (IL8), CXCL8 (gene 3576)
The experiment can be described thus: BSK_LPS_IL8: BioMAP Diversity Plus: LPS Assay for Interleukin-8 (IL8) Biomarker Activity (AID 2283078). Conditions: primary human HUVEC with PBMC; actives raise or lower the signal. The essentials: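 In this LPS system, chemical-treated human umbilical vein endothelium/PBMC co-cultures were harvested at 24 h for IL-8 ELISA.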

Experiment [7] in a line: BSK_LPS_SRB: Viability Assessment in the BioMAP Diversity Plus: LPS Assay (AID 2283079).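 Also: total protein by sulforhodamine B absorbance as a cytotoxicity measure; measured one day after compound addition; fitted in both directions against DMSO so loss or gain of signal counts.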 Conditions: primary human HUVEC with PBMC. The essentials:
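Cytotoxicity endpoint in human endothelial–PBMC co-culture: 24 h exposure, then SRB (0.1%) staining, 560 nm read.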

Read-out in experiment [8]: Interleukin-1 alpha (IL1a), IL1A (gene 3552)
The experiment can be described thus: BSK_LPS_IL1a: BioMAP Diversity Plus: LPS Assay for Interleukin-1 alpha (IL1a) Biomarker Activity (AID 2283080). Conditions: primary human HUVEC with PBMC; actives raise or lower the signal. The essentials: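 Primary human HUVEC and PBMC co-culture stimulated with LPS is dosed and harvested at 24 h. Both increases and decreases in ELISA-measured IL-1a are scored relative to DMSO.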

Read-out in experiment [9]: Monocyte Chemoattractant Protein-1 (MCP1), CCL2 (gene 6347)
In words: BSK_LPS_MCP1: BioMAP Diversity Plus: LPS Assay for Monocyte Chemoattractant Protein-1 (MCP1) Biomarker Activity (AID 2283081). Conditions: primary human HUVEC with PBMC; actives raise or lower the signal. The essentials: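 Values derive from bidirectional fitting against DMSO of ELISA-measured MCP-1 in a human primary endothelial and mononuclear cell co-culture, 24 h after chemical addition under LPS activation.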

Experiment [10] is described as follows: BSK_LPS_PGE2: BioMAP Diversity Plus: LPS Assay for Prostaglandin E2 (PGE2) Biomarker Activity (AID 2283082). The conditions noted are these: primary human HUVEC with PBMC; actives raise or lower the signal. The essentials: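 HUVEC plus human PBMC co-culture stimulated with LPS; secreted PGE2 quantified by ELISA 24 h after chemical dosing. Activity fitted bidirectionally against DMSO baseline; parallel SRB staining (0.1% SRB after 10% TCA fixation, 560 nm) flags overt cytotoxicity.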

Read-out in experiment [11]: Macrophage colony-stimulating factor (MCSF), CSF1 (gene 1435)
The experiment can be described thus: BSK_LPS_MCSF: BioMAP Diversity Plus: LPS Assay for Macrophage colony-stimulating factor (MCSF) Biomarker Activity (AID 2283083). Conditions: primary human HUVEC with PBMC; actives raise or lower the signal. In a few lines:
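Bidirectional fit versus DMSO of ELISA-measured M-CSF in co-cultured human umbilical vein endothelial cells and PBMC, sampled 24 h after dosing.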

Read-out in experiment [12]: Tissue Factor, F3 (gene 2152)
In words: BSK_LPS_TissueFactor: BioMAP Diversity Plus: LPS Assay for Tissue Factor Biomarker Activity (AID 2283084). Conditions: primary human HUVEC with PBMC; actives raise or lower the signal. The essentials: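 Read-out: CD142 ELISA, 24 h. System: LPS-driven human endothelial/PBMC co-culture. Analysis: up- or down-signal fitted against DMSO.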

Read-out in experiment [13]: Tumor necrosis factor (Homo sapiens) (UniProt P01375)
The experiment can be described thus: BSK_LPS_TNFa: BioMAP Diversity Plus: LPS Assay for Tumour Necrosis Factor alpha (TNFa) Biomarker Activity (AID 2283085). Conditions: primary human HUVEC with PBMC; actives raise or lower the signal. The essentials: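 Human umbilical vein endothelial cells co-cultured with PBMC and stimulated with LPS. TNFa was measured by ELISA 24 h after chemical dosing, fitted bidirectionally relative to DMSO.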

Read-out in experiment [14]: Vascular cell adhesion molecule 1 (VCAM1), VCAM1 (gene 7412)
In words: BSK_LPS_VCAM1: BioMAP Diversity Plus: LPS Assay for Vascular cell adhesion molecule 1 (VCAM1) Biomarker Activity (AID 2283086). The conditions noted are these: primary human HUVEC with PBMC; actives raise or lower the signal. The essentials:
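Human umbilical vein endothelial cells co-cultured with PBMC and stimulated with LPS; VCAM-1 measured by ELISA 24 h after dosing. Bidirectional curve fitting against DMSO baseline; cytotoxicity tracked in parallel by SRB total-protein staining.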

Read-out in the next experiment: CD38, CD38 (gene 952)
The experiment can be described thus: BSK_SAg_CD38: BioMAP Diversity Plus: SAg Assay for CD38 Biomarker Activity (AID 2283087). Conditions: primary human HUVEC with PBMC; actives raise or lower the signal. The essentials: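 Human HUVEC plus PBMC co-culture stimulated with superantigen; CD38 measured by ELISA 24 h after chemical dosing. Fluorescence read-out, bidirectional fit against DMSO; cytotoxicity tracked in parallel by SRB and Alamar Blue.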

Read-out in experiment [15]: CD40, CD40 (gene 958)
The experiment can be described thus: BSK_SAg_CD40: BioMAP Diversity Plus: SAg Assay for CD40 Biomarker Activity (AID 2283088). The conditions noted are these: primary human HUVEC with PBMC; actives raise or lower the signal. In a few lines:
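Endpoint derived by fitting increases or decreases versus DMSO controls. CD40 is detected by fluorescence ELISA in a human vascular co-culture of endothelium and PBMC at 24 h.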

Read-out in a further experiment: CD69, CD69 (gene 969)
In words: BSK_SAg_CD69: BioMAP Diversity Plus: SAg Assay for CD69 Biomarker Activity (AID 2283089). The conditions noted are these: primary human HUVEC with PBMC; actives raise or lower the signal. The essentials:
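Values derive from bidirectional fitting relative to DMSO vehicle. Cells: umbilical vein endothelium plus peripheral blood mononuclear cells, treated 24 h before fluorescent ELISA for CD69.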

Read-out in experiment [16]: Monocyte Chemoattractant Protein-1 (MCP1), CCL2 (gene 6347)
In words: BSK_SAg_MCP1: BioMAP Diversity Plus: SAg Assay for Monocyte Chemoattractant Protein-1 (MCP1) Biomarker Activity (AID 2283090). The conditions noted are these: primary human HUVEC with PBMC; actives raise or lower the signal. The essentials: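 MCP-1 levels in the endothelial–PBMC SAg co-culture were quantified by ELISA at 24 h post-dosing; both increases and decreases versus DMSO scored. Cytotoxicity monitored by SRB total protein in parallel cultures.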

Read-out in experiment [17]: E-selectin (Homo sapiens) (UniProt P16581)
In words: BSK_SAg_Eselectin: BioMAP Diversity Plus: SAg Assay for Eselectin Biomarker Activity (AID 2283091). Conditions: primary human HUVEC with PBMC; actives raise or lower the signal. The essentials:
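Endpoint values derive from bidirectional fitting relative to DMSO, using ELISA-measured E-selectin in a human vascular co-culture (umbilical vein endothelium plus PBMC) sampled 24 h after dosing.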

Read-out in experiment [18]: Monokine induced gamma interferon (MIG), CXCL9 (gene 4283)
The experiment can be described thus: BSK_SAg_MIG: BioMAP Diversity Plus: SAg Assay for Monokine induced gamma interferon (MIG) Biomarker Activity (AID 2283092). The conditions noted are these: primary human HUVEC with PBMC; actives raise or lower the signal. In a few lines:
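Values reflect bidirectional fitting of ELISA-measured MIG against DMSO vehicle, taken 24 h after dosing of a co-culture of human umbilical vein endothelial cells and peripheral blood mononuclear cells.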

Structures are written as SMILES. The source made the active and inactive calls. The calls were made as follows: active = hit-call score of the fitted dose curve at least 0.9, where 1 is the maximum; inactive = score below 0.9.

Broadly, the AC50 is the concentration giving half of the maximal activity seen.

Chain of E-selectin (Homo sapiens) (P16581 whole entry, looked up): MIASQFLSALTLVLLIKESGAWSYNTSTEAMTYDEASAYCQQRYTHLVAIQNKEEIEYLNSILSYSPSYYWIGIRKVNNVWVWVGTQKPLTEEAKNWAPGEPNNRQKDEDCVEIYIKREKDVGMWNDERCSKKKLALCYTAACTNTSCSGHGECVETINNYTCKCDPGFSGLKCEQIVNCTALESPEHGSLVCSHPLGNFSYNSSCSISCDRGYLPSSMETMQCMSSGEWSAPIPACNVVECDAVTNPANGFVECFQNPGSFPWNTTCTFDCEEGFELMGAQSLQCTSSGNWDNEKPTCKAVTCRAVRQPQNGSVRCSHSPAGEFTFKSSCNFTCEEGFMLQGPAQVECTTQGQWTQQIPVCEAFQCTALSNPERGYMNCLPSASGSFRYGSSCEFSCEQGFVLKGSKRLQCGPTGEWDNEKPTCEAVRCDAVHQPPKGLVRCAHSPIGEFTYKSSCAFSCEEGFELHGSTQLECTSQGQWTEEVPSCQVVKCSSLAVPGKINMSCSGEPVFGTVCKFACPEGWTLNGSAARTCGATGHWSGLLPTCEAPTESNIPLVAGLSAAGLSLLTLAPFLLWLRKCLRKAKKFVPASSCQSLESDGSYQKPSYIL
Chain of Tumor necrosis factor (Homo sapiens) (P01375 whole entry, looked up): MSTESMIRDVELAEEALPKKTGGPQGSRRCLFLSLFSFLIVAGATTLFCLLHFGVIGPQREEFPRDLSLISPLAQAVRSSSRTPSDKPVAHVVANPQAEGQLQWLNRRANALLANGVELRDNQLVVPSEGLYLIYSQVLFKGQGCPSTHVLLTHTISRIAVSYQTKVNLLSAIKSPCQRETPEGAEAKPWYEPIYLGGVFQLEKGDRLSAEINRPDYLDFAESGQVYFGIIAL

For `O=C(O)Cc1cc(I)c(Oc2ccc(O)c(I)c2)c(I)c1`, the outcome in experiment [1] is “inactive”; in experiment [3], “inactive”; in the experiment with CD40, CD40 (gene 958) [4], “inactive”; in [5], “inactive”; in experiment [6], “inactive”; in experiment [7], “inactive”. Further, the outcome in experiment [8], in experiment [9], in [10], in experiment [11], in [12] and in [14] was inactive. In addition, the outcome is “inactive” with CD38, CD38 (gene 952); “inactive” with CD40, CD40 (gene 958) [15]; “inactive” with CD69, CD69 (gene 969); “inactive” in [16]. The AC50 is 20 µM (active) in [2], 13 µM (active) in experiment [13] and 20 µM (active) in experiment [17].
Turning to `CN1C(=O)CC[C@H]1c1cccnc1`, the outcome in experiment [1] was “inactive”; in experiment [2], “inactive”; in experiment [3], “inactive”; with CD40, CD40 (gene 958) [4], “inactive”; in [5], “inactive”; in experiment [6] it was “inactive”. In addition, the outcome in experiment [7], in experiment [8], in experiment [9], in experiment [10], in [11] and in [12] was inactive. Further, the outcome in [13] is “inactive”; in experiment [14], “inactive”; with CD38, CD38 (gene 952), “inactive”; in the experiment with CD40, CD40 (gene 958) [15], “inactive”; with CD69, CD69 (gene 969) it was “inactive”; in experiment [16] it was “inactive”. Further, the result in experiment [17] and in experiment [18] was inactive.
